Here are results for 30 compounds from PubChem BioAssay (Tox21).

Assay [1] in a line: qHTS assay to identify aromatase inhibitors - cell viability counter screen (AID 743084).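 Further: cells stimulated with testosterone during compound exposure; nearly all actives have a fitted effect of over 55% in size.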 As to conditions: MCF-7 aro ERE viability, CellTiter-Fluor, 24 h; series mostly up to 70.3 µM. In general terms: In qHTS, concentration-response curves come from the screen itself.
Assay [2] in a line: qHTS assay to identify small molecule that activate the aryl hydrocarbon receptor (AhR) signaling pathway - cell viability counter screen (AID 743086). Further: nearly all actives have a fitted effect of over 45% in size. As to conditions: HepG2-AhR-luc viability, CellTiter-Fluor, 24 h; series mostly up to 70.3 µM. In outline:
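HepG2-AhR-luc (HG2L7.5c1) cells, 4000/well, treated 24 h at 37 C with compound; viability measured as CellTiter-Fluor fluorescence after 30 min in the same wells as the luciferase read.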

Assay [3] addresses Peroxisome proliferator-activated receptor gamma (Homo sapiens) (UniProt P37231). In words: qHTS assay to identify small molecule agonists of the peroxisome proliferator-activated receptor gamma (PPARg) signaling pathway (AID 743094; active means well fitted activation curve with a large enough effect in the signal ratio in the repeat runs, not every such curve was filed as active; the % refers to the signal ratio). The conditions noted are these: HEK293H PPARg-UAS-bla, beta-lactamase FRET ratio, 17 h; series mostly up to 57 µM. An outline of the steps: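 Agonist activity was taken from a beta-lactamase reporter (FRET substrate, 1 h at room temperature) in HEK293H cells carrying a PPARg UAS-bla construct. Compounds in DMSO were incubated 17 h at 37C after a 5 h cell pre-incubation.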

Assay [4] shares this target. In words: qHTS assay to identify small molecule antagonists of the peroxisome proliferator-activated receptor gamma (PPARg) signaling pathway (AID 743191; calls by dose curve; further: nearly all actives have a fitted effect of over 30% in size). As to conditions: HEK293H PPARg-UAS-bla, beta-lactamase ratio, antagonist, 17 h; series mostly up to 62.6 µM. An outline of the steps: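 GeneBLAzer PPARg UAS-bla HEK293H cells, 5 h post-plating, exposed to compounds 17 h at 37C. LiveBLAzer B/G FRET substrate added for 1 h at room temperature; beta-lactamase reporter read by fluorescence intensity.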

Assay [5] can be described thus: qHTS assay for small molecule agonists of the antioxidant response element (ARE) signaling pathway - cell viability counter screen (AID 743203; calls by dose curve; further: nearly all actives have a fitted effect of over 55% in size). As to conditions: ARE-bla HepG2 viability, CellTiter-Glo luminescence, 16 h; series mostly up to 73.3 µM. An outline of the steps: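 Viability counter screen: CellTiter-Glo luminescence, read after 30 min at room temperature, in ARE-bla HepG2 wells. Compound exposure lasted 16 h at 37C/5% CO2, following a 5 h pre-incubation of the cells after plating.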

Assay [6] can be described thus: qHTS assay to identify small molecule antagonists of the peroxisome proliferator-activated receptor gamma (PPARg) signaling pathway - cell viability counter screen (AID 743194). Further: nearly all actives have a fitted effect of over 55% in size. As to conditions: PPARg-bla HEK293H viability, CellTiter-Glo luminescence, 17 h, co-treated with 50 nM rosiglitazone; series mostly up to 62.6 µM. An outline of the steps: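 Cytotoxicity counter screen in PPARg-bla HEK293H cells, same wells as reporter assay. Compounds plus 50 nM rosiglitazone (final) for 17 h at 37 C, then viability read by CellTiter-Glo luminescence.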

Assay [7] in a line: qHTS assay for small molecule agonists of the antioxidant response element (ARE) signaling pathway (AID 743202; active means well fitted activation curve with a large enough effect in the signal ratio in the repeat runs, not every such curve was filed as active; the % refers to the signal ratio). The conditions noted are these: HepG2 ARE-bla reporter, beta-lactamase FRET, 16 h; series mostly up to 73.3 µM. An outline of the steps:
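HepG2 ARE-bla reporter line, 2,000 cells/well; 5 h preincubation 37 C/5% CO2; compound (DMSO) 16 h 37 C; B/G FRET substrate 2 h RT; fluorescence intensity.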

A short description of assay [8]: qHTS assay for small molecule activators of the heat shock response signaling pathway - cell viability counter screen (AID 743209). Further: nearly all actives have a fitted effect of over 50% in size. As to conditions: HSE-bla HeLa viability, CellTiter-Glo luminescence, 5 h; series mostly up to 62.6 µM. In outline: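 Cytotoxicity counter screen run in the same wells as the heat-shock bla reporter assay: HeLa HSE-bla cells, 5 h compound exposure at 37 C, viability read by CellTiter-Glo luminescence.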

A short description of assay [9]: qHTS assay for small molecule activators of the heat shock response signaling pathway (AID 743210; active means well fitted activation curve with a large enough effect in the signal ratio in the repeat runs, with a control signal flat, not every such curve was filed as active; the % refers to the signal ratio;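 on activation: HeLa cells with beta-lactamase reporter driven by heat shock elements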). The conditions noted are these: HeLa HSE-bla reporter, beta-lactamase ratio, 5 h; series mostly up to 62.6 µM. In outline:
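Beta-lactamase reporter read-out: FRET substrate fluorescence after 2.5 h at RT, following 5 h compound treatment at 37 C of HeLa cells carrying HSE-driven bla reporter; quantitative HTS format.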

Assay [10] concerns the target Aryl hydrocarbon receptor (Homo sapiens) (UniProt P35869). In words: qHTS assay to identify small molecule that activate the aryl hydrocarbon receptor (AhR) signaling pathway (AID 743085). Further: nearly all actives have a fitted effect of over 15% in size.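 On activation: HG2L7.5c1 human HepG2 liver cells with stably integrated DRE-driven firefly reporter.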 The conditions noted are these: HepG2 AhR-luc (HG2L7.5c1), luciferase, 24 h; series mostly up to 70.3 µM. In outline: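 Cell line HG2L7.5c1 (human hepatoma, 20× DRE-luc). Plated, 5 h 37C, compound/DMSO added, 24 h 37C. CellTiter-Fluor 30 min 37C → fluorescence; then ONE-Glo 30 min RT → luminescence.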

“And” between values parts separate entries of the source, which are not always exact repeats. Equal values may be shown once. Results filed as inconclusive are left out. More than one record can exist for a structure, and the calls need not agree. The source made the active and inactive calls. Unless noted, the call rests on the fitted dose curve; in most records, active means well fitted curve in the direction sought with a large enough effect in the repeat runs; inconclusive means weak or mixed curves; inactive means no such curve, though single readings can be large; an effect the other way counts as inactive or inconclusive.
Potency means the concentration at half of the fitted maximal effect.

Peroxisome proliferator-activated receptor gamma (Homo sapiens), sequence (P37231 whole entry, looked up): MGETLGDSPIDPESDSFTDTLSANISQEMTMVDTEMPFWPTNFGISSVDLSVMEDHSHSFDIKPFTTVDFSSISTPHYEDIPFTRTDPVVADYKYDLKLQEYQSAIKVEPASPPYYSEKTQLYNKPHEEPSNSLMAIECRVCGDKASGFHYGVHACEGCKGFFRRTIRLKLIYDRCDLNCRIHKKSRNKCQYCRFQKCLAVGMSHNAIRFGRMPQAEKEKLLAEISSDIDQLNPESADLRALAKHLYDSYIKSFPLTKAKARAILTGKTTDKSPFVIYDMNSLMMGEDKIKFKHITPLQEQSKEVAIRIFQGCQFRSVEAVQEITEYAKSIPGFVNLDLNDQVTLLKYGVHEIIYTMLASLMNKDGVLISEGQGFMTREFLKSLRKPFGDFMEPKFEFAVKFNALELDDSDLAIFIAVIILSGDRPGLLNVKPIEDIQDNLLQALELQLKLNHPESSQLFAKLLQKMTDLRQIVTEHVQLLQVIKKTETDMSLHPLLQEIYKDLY
Aryl hydrocarbon receptor (Homo sapiens), sequence (P35869 whole entry, looked up): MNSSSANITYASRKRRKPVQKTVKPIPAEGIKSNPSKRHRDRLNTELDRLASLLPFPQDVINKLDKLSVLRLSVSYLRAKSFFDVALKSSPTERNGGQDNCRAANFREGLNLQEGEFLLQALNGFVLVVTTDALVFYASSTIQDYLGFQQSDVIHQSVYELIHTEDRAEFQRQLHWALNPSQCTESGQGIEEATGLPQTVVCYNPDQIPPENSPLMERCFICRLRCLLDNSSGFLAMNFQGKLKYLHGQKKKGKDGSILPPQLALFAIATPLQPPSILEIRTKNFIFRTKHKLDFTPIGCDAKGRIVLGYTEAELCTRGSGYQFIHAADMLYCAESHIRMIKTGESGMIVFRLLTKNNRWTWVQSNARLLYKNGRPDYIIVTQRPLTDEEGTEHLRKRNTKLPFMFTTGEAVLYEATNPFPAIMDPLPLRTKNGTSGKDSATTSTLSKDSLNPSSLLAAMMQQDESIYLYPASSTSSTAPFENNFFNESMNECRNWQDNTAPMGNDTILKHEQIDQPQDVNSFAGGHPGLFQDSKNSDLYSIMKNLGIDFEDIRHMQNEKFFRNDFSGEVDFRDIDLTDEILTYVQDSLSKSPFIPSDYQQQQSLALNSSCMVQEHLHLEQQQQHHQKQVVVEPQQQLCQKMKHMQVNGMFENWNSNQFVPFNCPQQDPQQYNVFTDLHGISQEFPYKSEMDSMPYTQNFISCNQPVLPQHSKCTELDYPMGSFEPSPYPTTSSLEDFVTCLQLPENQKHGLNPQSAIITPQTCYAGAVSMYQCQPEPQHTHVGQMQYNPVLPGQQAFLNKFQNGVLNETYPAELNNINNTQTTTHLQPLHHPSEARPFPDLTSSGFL

For the compound `CC(COc1ccccc1)N(CCCl)Cc1ccccc1` (stereo unspecified), the Potency result in [1], in assay [2], in [3] and in [4] was “inactive” throughout. The Potency in [5] is 61.1 µM (active) and inactive.

On to `O=C(O)CCc1ccccc1`, for which the Potency entry in [2], in assay [6], in assay [7], in assay [8] and in [9] was “inactive” in each case.

As to `CNC1(C)C2CCC(C2)C1(C)C` (stereo unspecified), the Potency entry in [1], in assay [2], in [3], in assay [4], in assay [6] and in assay [7] was “inactive” each time. In addition, the Potency entry in assay [5], in assay [8] and in [9] was “inactive” throughout.

Regarding `Nc1nc2ccccc2[nH]1`, the Potency entry in assay [1], in [2], in [3], in assay [4], in [6] and in assay [7] was “inactive” in each case. Besides, the Potency result in assay [5], in assay [8] and in assay [9] was “inactive” throughout.

For `CCCCOCCOC(=O)c1ccccc1C(=O)OCCOCCCC`, the Potency result in assay [1], in assay [2], in [3], in [4], in assay [6] and in [7] was “inactive” each time. The Potency entry in assay [5] and in [8] was “inactive” in each case.

For the compound `CC(C)(C)NCC(O)COc1ccccc1OCC1CCCO1` (stereo unspecified), the Potency entry in [4], in [6], in assay [7], in assay [5], in assay [8] and in [9] was “inactive” throughout.

Turning to `CCCCCCCCCCCCCCCCCl`, the Potency entry in assay [1], in assay [2], in [3], in assay [4], in [6] and in [7] was “inactive” throughout. Besides, the Potency result in assay [5], in assay [8] and in assay [9] was “inactive” each time.

With `O=Cc1ccc(Cl)cc1`, the Potency entry in [1], in assay [2], in [3], in [4], in assay [6] and in assay [7] was “inactive” throughout. The Potency result in assay [5] and in assay [9] was “inactive” each time.

As to `O=Nc1ccc(Nc2ccccc2)cc1`, the Potency in assay [1] is 27.4 µM (active); in [3] it was 15.5 µM (active); in assay [6], 19.6 µM (active) and 43.6 µM (active); in assay [7], 3.06 µM (active). Further, the Potency entry in [2] and in assay [5] was “inactive” in each case.

For the compound `CCN(CC)CCOc1ccc(/C(=C(\Cl)c2ccccc2)c2ccccc2)cc1`, the Potency result in assay [1] is “inactive and 27.9 µM (active)”; in [6], 17.7 µM (active); in [5], 15.7 µM (active) and 29.8 µM (active); in [8], 39.7 µM (active) and 29.8 µM (active). Moreover, in assay [10], the Potency entry is “inactive”.

Regarding `c1cc(C(c2ccc(OCC3CO3)cc2)C(c2ccc(OCC3CO3)cc2)c2ccc(OCC3CO3)cc2)ccc1OCC1CO1` (stereo unspecified), the Potency result in assay [1], in assay [2], in assay [6], in assay [5] and in [8] was “inactive” in each case.

Regarding `CCCOC(=O)c1cc(O)c(O)c(O)c1`, the Potency is 4.22 µM (active) and inactive in assay [10]; 15.3 µM (active) in assay [7]. The Potency result in [2], in assay [3], in assay [6], in assay [5], in assay [8] and in assay [9] was “inactive” each time.

`Oc1ccc(Cl)cc1Cc1cc(Cl)ccc1O`: the Potency result in assay [10], in assay [2] and in assay [3] was “inactive” throughout. Moreover, the Potency in [4] was 9.95 µM (active) and 26.6 µM (active); in assay [6] it was 11.2 µM (active) and 3.89 µM (active) and 16.8 µM (active); in assay [5] it was 27.8 µM (active) and 54.5 µM (active).

`O=C1CC2(CCCC2)CC(=O)N1CCCCN1CCN(c2ncccn2)CC1`: the Potency entry in assay [2], in assay [6], in assay [5], in [8] and in assay [9] was “inactive” throughout. In addition, in [7], the Potency is 27.3 µM (active).

In the case of `CC[C@H]1CN2CCc3cc(OC)c(OC)cc3[C@@H]2C[C@@H]1C[C@H]1NCCc2cc(OC)c(OC)cc21`, the Potency is 9.72 µM (active) in [1]; 24.4 µM (active) in [5]; 2.46 µM (active) and 10.6 µM (active) in assay [8]. For the same compound, the Potency entry in [10] and in [9] was “inactive” in each case.

For `O=C1OC2(c3ccc(O)cc3Oc3cc(O)ccc32)c2ccccc21`, the Potency entry in assay [10], in assay [6] and in assay [5] was “inactive” each time.

`CCN(CC)C(=S)SSC(=S)N(CC)CC`: the Potency in assay [1] was 86.3 nM (active) and 44.3 nM (active); in assay [7], 77 nM (active) and inactive; in assay [5] it was 27.9 µM (active) and inactive. The Potency result in assay [10], in assay [6] and in assay [8] was “inactive” in each case.

Regarding `Cc1cccc2n[nH]nc12`, the Potency result in assay [2], in [6], in assay [7], in [5], in [8] and in assay [9] was “inactive” in each case.

Turning to `COc1nc(C)nc(Cl)c1NC1=NCCN1`, the Potency result in [1], in assay [2], in [3], in assay [4], in [6] and in assay [7] was “inactive” throughout. Moreover, the Potency entry in [5] and in assay [9] was “inactive” throughout.

Turning to `NC(N)=Nc1nc(CSCC/C(N)=N/S(N)(=O)=O)cs1`, the Potency result in assay [1], in assay [2], in assay [3], in assay [4], in assay [6] and in [7] was “inactive” throughout. For the same compound, the Potency result in assay [5] and in assay [9] was “inactive” each time.

Turning to `CC(C)(C)c1ccccc1`, the Potency result in assay [7], in assay [5], in [8] and in assay [9] was “inactive” each time.

As to `Nc1cc(Cl)c(-c2cc(Cl)c(N)cc2Cl)cc1Cl`, the Potency in assay [1] is 48.5 µM (active); in assay [6], 48.9 µM (active) and 17.4 µM (active); in [5], 61.1 µM (active) and 21.7 µM (active); in assay [8], 24.5 µM (active). For the same compound, in assay [2], the Potency entry was “inactive”.

For `C=CC(=O)OCCCCCCOC(=O)C=C`, the Potency entry in assay [10], in assay [2], in [6] and in assay [5] was “inactive” in each case. Besides, the Potency in assay [7] was 10.9 µM (active); in [8] it was 17.4 µM (active).

As to `CC(C)CCOC(=O)c1ccc(N(C)C)cc1`, the Potency entry in assay [1], in [2], in assay [3], in assay [6], in assay [7] and in assay [5] was “inactive” in each case. Moreover, the Potency result in [8] and in [9] was “inactive” throughout.

`BrC1CCC(Br)C(Br)CCC(Br)C(Br)CCC1Br` (stereo unspecified): the Potency result in [10], in assay [2] and in assay [3] was “inactive” in each case. The Potency in assay [6] was 16.5 µM (active).

As for `CCN(CC)c1ccc2c(C)cc(=O)oc2c1`, the Potency entry in [6], in assay [5] and in assay [8] was “inactive” throughout. Moreover, the Potency in [9] was 31.1 µM (active).

For the compound `Nc1ccc(O)cc1`, the Potency in assay [1] was 54.5 µM (active) and 31.8 µM (active); in assay [2] it was 54.5 µM (active) and 50.4 µM (active); in [7] it was 29.8 µM (active); in assay [5], 12.7 µM (active) and inactive; in assay [8], 25.5 µM (active) and inactive. Moreover, the Potency result in assay [3], in assay [4], in [6] and in assay [9] was “inactive” throughout.

In the case of `Nc1ccc2cc3ccccc3cc2c1`, the Potency in assay [10] was 62.2 µM (active) and 8.63 µM (active). Further, the Potency entry in assay [6], in assay [5] and in [8] was “inactive” each time.

On to `O=C(O)Cn1cnnn1`, for which the Potency entry in [4], in assay [6], in assay [7], in assay [5] and in assay [9] was “inactive” in each case.

On to `CN(C)c1ccc2nc3ccc(=[N+](C)C)cc-3sc2c1`, for which the Potency is 23.7 µM (active) and 13.1 µM (active) in [1]; 9.44 µM (active) and 16.6 µM (active) and 27.3 µM (active) in assay [2]; 43.6 µM (active) and inactive in assay [4]; 11.7 µM (active) and 9.69 µM (active) and 11.9 µM (active) in [5]. Besides, the Potency entry in assay [3] and in assay [6] was “inactive” each time.
